Reference: PubChem BioAssay
Calls of active or inactive are those of the source.

test system: PRMT1 (protein arginine N-methyltransferase 1); assay: PRMT1 binders on small-molecule microarrays, primary screen, biochemical, small-molecule microarray, 635 nm fluorescence (AID 1088); conditions: small-molecule microarray binding, higher = more signal;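 note: binding of Prmt1 protein to compounds spotted on small-molecule microarray slides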

| Compound | composite z-score |
| --- | --- |
| CC(C)C(=C=CC[C@@H](O)c1ccccc1OCCO)C[C@@H](O)c1cc(Cl)cc(Cl)c1O | 1.54 |
| COc1ccc(C#Cc2ccc3c(c2)[C@]2(C(=O)N3)[C@H](C(=O)Nc3nc4ccccc4s3)[C@H]3C(=O)O[C@H](c4ccccc4)[C@H](c4ccccc4)N3[C@@H]2c2ccc(OCCO)cc2)cc1 | 1.55 |
| CC(=O)n1cc(C(O)C2C=CC3C(=O)N(c4ccccc4)C(=O)C3N2Nc2ccccc2F)c2ccccc21 (stereo unspecified) | 0.799 |
| COCCOC(=O)N1C(=O)[C@@]2(c3cc(C#CC4(O)CCCCCC4)ccc31)[C@H](c1ccc(OCCO)cc1)N1[C@H](c3ccccc3)[C@H](c3ccccc3)OC(=O)[C@H]1[C@@H]2C(N)=O | 1.53 |
| COc1cc2c(cc1O)C(c1ccc(CN3CCCC3)cc1)N(Cc1ccc([N+](=O)[O-])o1)CC2 (stereo unspecified) | -0.246 |
| COc1ccc(CCNC(=O)[C@@]2(C)c3ccccc3C(=O)N(Cc3cc(C(F)(F)F)cc(C(F)(F)F)c3)[C@H]2c2ccc(CO)cc2)cc1 | 1.53 |

test system: not listed separately; assay: yeast growth modulation, basal conditions, primary screen, YJM789 clinical isolate, OD600, 24 h (AID 1089);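 note: growth of clinical yeast isolate S. cerevisiae YJM 789 seeded 1000 cells per well; test concentration not given here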; conditions: S. cerevisiae YJM789 growth, higher = more signal, called active from +8 up or from −8 down

| Compound | z-score |
| --- | --- |
| O=C1C2C=CC(C(O)c3ccc([N+](=O)[O-])cc3)N(Nc3ccccc3)C2C(=O)N1c1ccccc1 (stereo unspecified) | -0.247 (inactive) |
| CC(=O)NCCCC[C@@H]1NC(=O)[C@H]2C[C@@H](C(=O)NCCCCCC[N+](C)(C)C)[C@@H](c3ccc(O)cc3)N2C1=O | -0.509 (inactive) |
| CCCC[C@H]1OB(O)C[C@H]2C1=C(COC)C[C@H]1C(=O)C=CC(=O)[C@H]12 | 0.275 (inactive) |
| C[C@@H](OCc1ccccc1)C1NC(=O)[C@@]23C(=O)N[C@@H](Cc4ccccc4)C2[C@H](C)[C@@]2(C)O[C@H]2C3/C=C/C/C=C\CNC(=O)[C@H](Cc2ccccc2)NC1=O (stereo partly specified) | -0.712 (inactive) |
| C=CCC(OC(C)=O)[C@@H]1[C@@H](N(Cc2ccc(-c3cccc(C(F)(F)F)c3)o2)C(=O)c2cccc3ccccc23)c2cc(OCCCO)ccc2N1C(=O)c1ccc2ccccc2c1 (stereo partly specified) | 0.611 (inactive) |
| COCCn1c(C(=O)N2CCCC2)cc2c1C[C@H]1CN(C(=O)c3ccccc3)[C@@](Cc3ccccc3)(C(=O)OC)[C@@H]21 | 0.448 (inactive) |
| C=CC[C@@]12N=C(c3ccc(OCCCO)cc3)O[C@@H]1c1ccccc1N(Cc1ccccc1)C2=O | -0.965 (inactive) |
| C[C@]1(C(=O)NCC(F)(F)F)c2ccccc2C(=O)N(Cc2ccc(OC(F)(F)F)cc2)[C@H]1c1ccc(CO)cc1 | 0.0118 (inactive) |
| O=C1N(CCS(=O)(=O)c2ccccc2)c2ccccc2[C@@H]2OC(c3ccc(OCCCO)cc3)=N[C@]12CCS(=O)(=O)c1ccccc1 | 0.864 (inactive) |
| CN(C)CCCC[C@@H]1NC(=O)[C@@H]2C[C@H](C(=O)NCCCCCCNC(=O)CS)[C@H](c3cccc(OCCO)c3)N2C1=O | -0.283 (inactive) |
| [N-]=[N+]=Nc1ccccc1[C@@H]1OC(c2ccc(OCCCO)cc2)=N[C@]1(Cc1ccccc1)C(N)=O | 0.622 (inactive) |
| C=CC[C@]1(C(=O)N(C)C)COC(c2ccc(OCCCO)cc2)=N1 | 0.0794 (inactive) |
| O=C1O[C@@H](c2ccccc2)[C@@H](c2ccccc2)N2[C@@H](c3ccc(O)cc3)[C@]3(C(=O)Nc4ccc(C#CC5=CCCCC5)cc43)[C@@H](C(=O)N3CCCCCCC3)[C@H]12 | -1.67 (inactive) |
| CCCCC(=C=CC[C@@H](O)c1cccc(OCCO)c1)C[C@@H](O)COCc1ccccc1 | -0.59 (inactive) |
| [N-]=[N+]=NCc1ccccc1C[C@]1(C(=O)O)COC(c2ccc(OCCCO)cc2)=N1 | 0.493 (inactive) |
| COC(=O)[C@]1(CO)N=C(c2ccc(OCCCO)cc2)O[C@@H]1c1ccccc1CN=[N+]=[N-] | 0.11 (inactive) |
| COc1ccc(NN2C(C(O)c3cc(C(F)(F)F)cc(C(F)(F)F)c3)C=CC3C(=O)N(C4CCCCC4)C(=O)C32)cc1 (stereo unspecified) | -0.0995 (inactive) |
| CN(C)CCCC[C@@H]1NC(=O)[C@H]2C[C@@H](C(=O)NCc3ccc(F)cc3)[C@@H](c3ccc(O)cc3)N2C1=O | -0.42 (inactive) |

| Compound | z-score |
| --- | --- |
| CCCC=C(CCC)[C@@H](NC(=O)c1ccccc1)c1ccc(C(=O)OC)cc1 | -0.532 (inactive) |
| C=CCC(OC(C)=O)[C@@H]1[C@@H](N(Cc2cccc3ccccc23)C(=O)c2cccc3ccccc23)c2cc(OCCCO)ccc2N1C(=O)Cc1ccc2ccccc2c1 (stereo partly specified) | -0.796 (inactive) |
| C=C(COC)/C(=C/C[C@@H](OC(C)=O)c1ccccc1OCCO)c1cc(C(=O)OC)ccc1OC | 1.16 (inactive) |
| CO[C@H]1O[C@H](CO)[C@@H](OC(=O)Nc2ccc(C(F)(F)F)cc2)[C@H](OC(=O)Nc2ccccc2-c2ccccc2)[C@@H]1OC(=O)Nc1ccccc1-c1ccccc1 | 0.94 (inactive) |
| CCOC(=O)C[C@H]1[C@H](OC(=O)c2ccc(-c3ccccc3)cc2)[C@@H](NC(=O)CC(C)C)c2cc(OCCCO)ccc2N1C(=O)Cc1ccc(OC)cc1 | -1.15 (inactive) |
| CCOC(=O)C[C@H]1[C@H](OC(=O)c2cc3ccccc3oc2=O)[C@@H](NC(=O)C2CCCCC2)c2cc(OCCCO)ccc2N1C(=O)Cc1ccc(OC)cc1 | 0.248 (inactive) |
| N#Cc1ccc(C(O)C2C=CC3C(=O)NC(=O)C3N2Nc2ccccn2)cc1 (stereo unspecified) | -1.4 (inactive) |
| O=C1C2C=CC(C(O)c3cccs3)N(Nc3ccccc3)C2C(=O)N1c1ccccc1 (stereo unspecified) | 0.521 (inactive) |
| COC(=O)[C@@]1(Cc2ccc(OC)cc2)[C@H]2c3cc(C(=O)N4CCCC4)n(CCc4ccc(OC)c(Br)c4)c3C[C@H]2CN1C(=O)c1ccccc1 | 0.0024 (inactive) |
| CO[C@H]1O[C@H](CO)[C@@H](OC(=O)Nc2ccc(C(F)(F)F)cc2)[C@H](OC(=O)Nc2ccccc2-c2ccccc2)[C@H]1OC(=O)Nc1ccccc1-c1ccccc1 | 1.32 (inactive) |
| CCOC(=O)C1=C(C(=O)OCC)N(S(=O)(=O)CC[Si](C)(C)C)[C@H](c2ccccc2)CC1 | 0.807 (inactive) |
| CC(C)C(=C=CC[C@@H](O)c1ccccc1OCCO)C[C@@H](O)c1cc(Cl)cc(Cl)c1O | -0.0964 (inactive) |
| COc1ccc(C#Cc2ccc3c(c2)[C@]2(C(=O)N3)[C@H](C(=O)Nc3nc4ccccc4s3)[C@H]3C(=O)O[C@H](c4ccccc4)[C@H](c4ccccc4)N3[C@@H]2c2ccc(OCCO)cc2)cc1 | 3.16 (inactive) |
| CC(=O)n1cc(C(O)C2C=CC3C(=O)N(c4ccccc4)C(=O)C3N2Nc2ccccc2F)c2ccccc21 (stereo unspecified) | -0.626 (inactive) |
| COCCOC(=O)N1C(=O)[C@@]2(c3cc(C#CC4(O)CCCCCC4)ccc31)[C@H](c1ccc(OCCO)cc1)N1[C@H](c3ccccc3)[C@H](c3ccccc3)OC(=O)[C@H]1[C@@H]2C(N)=O | 1.29 (inactive) |
| COc1cc2c(cc1O)C(c1ccc(CN3CCCC3)cc1)N(Cc1ccc([N+](=O)[O-])o1)CC2 (stereo unspecified) | -0.686 (inactive) |
| COc1ccc(CCNC(=O)[C@@]2(C)c3ccccc3C(=O)N(Cc3cc(C(F)(F)F)cc(C(F)(F)F)c3)[C@H]2c2ccc(CO)cc2)cc1 | 0.182 (inactive) |
